High-throughput results as filed in PubChem BioAssay.
LGR2 antag – inhibitors of bursicon-induced LGR2 CRE-luciferase signal, primary screen, cell-based, HEK293, CRE-luciferase reporter, bursicon stimulation. 0.35% of 380,000 active. bursicon-stimulated, 4 h. Drosophila bursicon receptor LGR2 (rickets). inhibition, % at 9.99 µM;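 active = drop in luminescence signal, shown as inhibition above about 50% in the replicate tests, limit read from the data, passing the limit was not always enough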;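 note: agonist challenge used bursicon conditioned medium at about half maximal strength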
EBV LMP1 NFkB – EBV LMP1-driven NF-kappaB luciferase reporter inhibitors, primary screen, cell-based, luminescence, single point. LMP1-induced NF-kappaB luciferase reporter cells. inhibition, % at 12.5 µM. 0.69% of 350,000 active; in the data active = inhibition above about 41%;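 note: 0% = neutral control wells and 100% = reference inhibitor control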
aDG glyco up – activators of alpha-DG glycosylation, primary screen, uHTS, Pro5-aDG cells, AlphaScreen; 0.22% of 360,000 active; AID 624168, 2012; activation, % at 10 µM; alpha-DG glycosylation AlphaScreen (IIH6); 0% Pro5, 100% B10-LARGE cell signal;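 active = activation of at least 8% versus controls, or a plate z-score of at least 8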;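 note: Pro5 are CHO cells carrying HIG-tagged alpha-DG that lacks glycosylation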
TROY NFkB inh – inhibitors of TROY-driven NF-kB signaling, primary screen, Q293 LMP1-TROYcd cells, NF-kB luciferase, uHTS; AID 1347056, 2019; inhibition, % at 10 µM; 0.98% of 360,000 active; Q293 LMP1-TROYcd NF-kB luciferase reporter, 4 h;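 active = compounds whose plate-normalised and pattern-corrected inhibition of the luciferase reporter signal at the single screening dose is 50% or more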
TWEAK Fn14 block – inhibitors of TWEAK-Fn14 signaling, primary screen, luciferase reporter cells, uHTS; TWEAK-stimulated Fn14 reporter cells, luciferase luminescence, 8 h; inhibition, % at 10 µM; 2% of 360,000 active; in the data active = inhibition above about 50%
HSP90 refold inh – HSP90 inhibitors, primary screen, cell lysate, luminescence. Heat shock protein HSP 90 (rabbit reticulocyte lysate; luciferase refolding). Rabbit reticulocyte lysate, luciferase refolding luminescence, 3 h. inhibition, % at 5.6 µM. 0.91% of 290,000 active;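 active = inhibition above the screen-wide mean plus 3 SD, computed separately per campaign, cut at about 16% in these data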;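 note: 0% = DMSO wells and 100% = 60 µM geldanamycin wells; inhibitors lower the luminescence because luciferase stays unfolded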
Starred values were filed as active, the others as inactive; ? = inconclusive; . = no result shown; ! = repeats disagree. Sampled rows, rich in hits. Any-hit rate of the full collection: about 2.6%.

SMILES	LGR2 antag	EBV LMP1 NFkB	aDG glyco up	TROY NFkB inh	TWEAK Fn14 block	HSP90 refold inh
O=C1NN(c2ccccc2)C(=O)/C1=C\c1ccc(-c2cc([N+](=O)[O-])ccc2O)o1	3.1	3.7	0.5	-12.3	-4.1	-1.3
CO[C@@H]1CN(C)C(=O)c2ccc(NC(=O)C3CC3)cc2OC[C@@H](C)N(C(=O)CN(C)C)C[C@@H]1C	2.1	.	.	.	.	.
COc1ccccc1NS(=O)(=O)c1cccc(C(=O)OCC(=O)Nc2cc(C)on2)c1	.	-6.4	0.5	-8.7	28.7	0.4
CN(C[C@H]1[C@H](c2ccccc2)[C@@H](CO)N1CC1CC1)C(=O)c1cccc(F)c1	22.4	.	.	.	.	.
COc1ccc(S(=O)(=O)N2CCCC(C(=O)NCC3CCCO3)C2)cc1C (stereo not drawn)	6.8	-1.3	-0.1	-7.4	92.8*	3.2
Cc1noc(C)c1S(=O)(=O)N(C)C[C@@H]1Oc2ccc(N(C)C)cc2CC(=O)N([C@H](C)CO)C[C@H]1C	-9.9	.	.	.	.	.
Cc1ccccc1OCC1Cc2c(nc(N)c(C#N)c2N)O1 (stereo not drawn)	.	-25.4	0.0	.	58.2*	0.2
COc1ccccc1/C=C/C(=O)c1ccc(Cl)cc1	13.1	68.1*	0.2	-4.6	13.9	3.1
C[C@H]1CN([C@@H](C)CO)C(=O)Cc2cc(NC(=O)NC3CCCCC3)ccc2O[C@@H]1CN(C)Cc1ccc(Cl)c(Cl)c1	-2.9	.	.	.	.	.
CNC(=O)c1nnsc1S(=O)c1ccc(Cl)cc1 (stereo not drawn)	102.4*	7.8	-0.7	60.1*	63.5*	1.5
O=[N+]([O-])c1ccc(NS(=O)(=O)c2ccc(Cl)c(Cl)c2)cc1	7.0	.	1.3	54.7*	44.0	.
O=C(Cn1ncc(Cl)c(Cl)c1=O)NCC1CCCCC1	.	85.8*	-0.5	-0.5	96.6*	0.1
C[C@@H](NC(=O)C[C@H]1C[C@H]2c3cc(NC(=O)C4CCOCC4)ccc3O[C@H]2[C@H](CO)O1)c1ccccc1	1.6	.	.	.	.	.
CC=Cc1ccc2n(c1=O)C[C@H]1[C@H](CO)[C@@H](C(=O)NCc3ccc(F)cc3)[C@@H]2N1S(C)(=O)=O (mixture of isomers)	8.2	.	.	.	.	.
CCC(=O)N[C@H]1C=C[C@H](CC(=O)NCc2ccc(OC)cc2)O[C@@H]1CO	2.7	.	.	.	.	.
COC(=O)c1cc(=O)n(Cc2ccc3c(c2)OCO3)c(=Nc2ccc(F)cc2)s1	?	-2.1	-0.1	21.5	41.7	1.2
Cc1ccc(NC(=O)c2ccc(COc3ccccc3[N+](=O)[O-])o2)nc1	-21.8	-10.2	0.4	8.8	14.2	.
COc1ccc(OCCCC(=O)NCCc2ccc(OC)c(OC)c2)cc1	7.6	9.1	-0.2	20.8	13.5	11.8
O=C(Cc1ccccn1)N[C@@H]1C=C[C@H](CC(=O)N2CCCCC2)O[C@H]1CO	1.3	.	.	.	.	.
O=C(C[C@H]1CC[C@H]2[C@@H](COC[C@H](O)CN2C(=O)Cc2ccccc2)O1)NC1Cc2ccccc2C1	4.0	.	.	.	.	.
C[C@@H]1ON(C)[C@H]2C[C@H]3c4[nH]c5ccc(-c6ccc7c(c6)OCO7)cc5c4CCN3C[C@@H]12	-19.7	-20.2	-0.1	29.8	85.0*	.
COc1ccc(N(C)C(=O)c2cc3c(s2)-c2ccc(Cl)cc2S(=O)(=O)C3)c(OC)c1	6.0	11.5	-0.7	31.5	71.4*	-5.6
CCOC(=O)/C(=C\c1cccc(O)c1)c1nc2sc(C)c(C)c2c(=O)[nH]1	83.9*	3.2	0.4	37.5	101.1*	4.7
CCCS(=O)(=O)N1CCN(C(=O)c2ccco2)CC1	.	0.8	0.0	12.9	77.1*	-3.0
O=C(Nc1cccc(Cl)c1)c1ccc(F)c(S(=O)(=O)N2CCN(c3ccccn3)CC2)c1	16.0	11.6	1.4	33.0	59.4*	1.6
SMILES	LGR2 antag	EBV LMP1 NFkB	aDG glyco up	TROY NFkB inh	TWEAK Fn14 block	HSP90 refold inh
O=C(COc1ccc(Br)cc1Br)NC(=S)N1CCCc2ccccc21	.	-3.6	0.0	43.2	63.5*	1.7
Nc1c(S(=O)(=O)c2ccccc2)c2nc3ccccc3nc2n1/N=C/c1cccc(O)c1	.	-16.6	-0.6	16.4	73.2*	5.2
C[C@H](CO)N1C[C@H](C)[C@H](CN(C)S(=O)(=O)c2ccccc2)Oc2ncc(C#CCN(C)C)cc2C1=O	3.9	.	.	.	.	.
C[C@H](CO)N1C[C@H](C)[C@H](CN(C)C(=O)Nc2ccccc2)OCCCC[C@H](C)Oc2ccc(NC(=O)C3CCCCC3)cc2C1=O	68.7*	.	.	.	.	.
C[C@H](CO)N1C[C@H](C)[C@H](CN(C)C(=O)c2ccccc2)OCCCC[C@H](C)Oc2ccc(NC(=O)Nc3ccc(C(F)(F)F)cc3)cc2C1=O	41.4	.	.	.	.	.
O=C(Nc1cccc(F)c1)c1ccc(-c2cccnc2)c2ccoc12	.	.	0.5	39.5	76.5*	.
Cc1noc(C)c1NC(=O)N(C)C[C@@H]1OCCCC[C@H](C)Oc2ccc(NC(=O)Nc3ccccc3)cc2C(=O)N([C@@H](C)CO)C[C@H]1C	-5.9	.	.	.	.	.
CC(=O)c1ccc2c(c1)CC1(C2)Cc2cc3c(cc2C1)C(=O)CC3 (stereo not drawn)	32.4	4.6	0.5	51.2*	56.5*	.
Cc1cc(Cl)ccc1OCC(=O)OCC(=O)Nc1ccc(Cl)cn1	-15.9	-28.2	-0.3	-16.1	-3.4	.
COc1ccc(S(=O)(=O)Nc2ccc(O)c(Sc3ncn[nH]3)c2)cc1	.	-12.1	0.4	-0.1	8.2	2.0
CCCCCCCCCn1c2c(c(=N)c3c1CCC3)CCCC2	.	28.7	0.3	50.7*	56.7*	1.5
COc1ccc2[nH]c3c4c(ccc3c2c1)C(=O)C=CC4=O	12.1	-25.6	-0.3	43.5	71.7*	6.2
COc1cccc(N2CCN(C(=O)CCCCCNc3nc(=S)[nH]c4ccccc34)CC2)c1	?	12.6	0.0	70.0*	53.5*	-2.1
CC(C)C#Cc1cnc2c(c1)C(=O)N([C@H](C)CO)C[C@H](C)[C@H](CN(C)C(=O)Nc1cc(F)ccc1F)O2	-14.0	.	.	.	.	.
CNC[C@@H]1OCCCC[C@@H](C)Oc2ccc(N(C)C)cc2C(=O)N([C@H](C)CO)C[C@@H]1C	-19.0	.	.	.	.	.
CCc1nnc(NC(=O)CCC(=O)N2CCN(C3c4ccccc4-c4ccccc43)CC2)s1	10.0	-6.0	0.0	77.5*	70.2*	-5.2
O=S(=O)(Nc1nc2ccccc2nc1N1CCc2ccccc2C1)c1ccc(Cl)cc1	16.5	-2.8	0.0	24.4	71.9*	-4.8
NNc1ccc2c(C(F)(F)F)cc(C(F)(F)F)nc2n1	14.8	-3.3	-0.7	-3.5	15.9	-2.2
O=C(Nc1nc(-c2cccs2)cs1)c1ccc(S(=O)(=O)N2CCCC2)cc1	.	18.8	0.0	65.6*	92.6*	6.2
CCN1C(=O)/C(=C\c2nc3ccccc3c(=O)n2-c2ccccc2)c2ccccc21	30.2	10.7	-0.2	26.0	57.2*	2.6
COC(=O)c1ccccc1NC(=O)c1ccc(-c2ccc(Br)cc2)o1	-19.2	-28.4	-0.4	80.7*	77.4*	11.9
